Hit rate of the full screen: of about 130,000 compounds, about 1,900 (1.5%) were called active. Another 5% or so got no clear call; they are omitted. The call rests on the fitted dose curve; in most records, active means well fitted cell-killing curve with a large enough effect; inconclusive means small, poorly fitted or top-dose-only effect; inactive means no such curve, though single readings can be large or run the other way. What follows is part of a selection rich in actives, with near analogues and random picks from the rest. Where a call stands in place of a potency, no number is given.
Potency means the concentration at half of the fitted maximal effect.

The nature of the test: qHTS Screen for Compounds that Selectively Target Cancer Cells with p53 Mutations: Cytotoxicity of p53ts Cells at the Nonpermissive Temperature. Further: nearly all actives have a fitted effect of over 55% in size. Particulars: H1299-p53A138V viability at 39C, ATP luminescence, 24 h; series mostly up to 46.1 µM. From the text: NIH Chemical Genomics Center [NCGC] NIH Molecular Libraries Screening Centers Network [MLSCN] MLSCN Grant: 1 X01 MH079844-01 Assay Submitter (PI): Dr. SUN, YI, University of Michigan NCGC Assay Overview: Synthetic Lethal Screen for Compounds to Kill Cancer Cells with p53 Mutation. Tumor suppressor gene p53 serves as a major cellular barrier against tumorigenesis. […] The goal of this screening is to identify small molecule probes that selectively kill cancer cells with mutations in p53. This screening was carried out using two lines of H1299 lung cancer cells. The H1299-p53 A138V line express a temperature sensitive p53 mutant (p53ts) in which the mutant p53 protein (A138V) is in the mutant confirmation when grown at 39C (the nonpermissive temperature) and in the wild type conformation when grown at 32C (the permissive temperature). A H1299-neo line (p53 null) grown at both 39C and 32C were used as counter-screens to filter out false positive associated with temperature shifting. The small molecular compounds that selectively target mutant p53-containing cancer cells were selected as candidate probes for further study. A cytotoxicity assay based on the measurement of ATP contents in cells was used in this screen. Concentration-responses of all the compounds in the library collection were determined in qHTS using the cell lines and temperature conditions as above.
NCGC Assay Protocol Summary: Both the H1299-p53A138V and H1299-neo cell lines were provided by Dr.Yi Sun, a PI at the University Michigan. The cells were maintained and cultured at 37C. The resuspended frozen cells were used to plate the cells in the 1536-well assay plates at a density of 600 cells per well in 5 ul medium. The assay plates with the cells were incubated at 37C for 16 to 30 hours before the experiments. The library compounds in DMSO solution were added to the cells in assay plates and incubated 24 hours at 39C (for mutant p53 conformation) or 32C (for normal p53 conformation as control). An ATP_lite assay kit (PerkinElmer) was used to determine the cell viability. Tomaxifen (100uM) was used as the positive control for cell killing. Data were normalized to the controls for basal activity (DMSO only) and 100% killing (100uM tamoxifen). AC50 values were determined from concentration-response data modeled with the standard Hill equation. P53 assay protocol: 1. Reagent; 5 uL H1299-p53A138V or H1299-neo cell cells/well 2. Time; overnight; 37C incubation 3. Compounds; 23 nL; 5.9 nM to 46 uM 4. Controls; 23 nL; Tamoxifen 100 uM 5. Time; 24 hr; 39C incubation 6. Reagent; 3 uL; ATP_Lite reagent 7. Time; 20 min; Room Temperature 8. Detection; Luminescence; Viewlux plate reader Keywords: p53, synthetic lethal, cancer, cell viability, cytotoxicity, H1299 cell line, luminescence, MLSMR, MLSCN, NIH Roadmap, qHTS, NCGC
On the technique in general: qHTS replaces the single test concentration by a dilution series.
`Cc1cc(/C=N/n2cnnc2)c(C)n1-c1cccc(C(=O)O)c1`: the Potency entry was “inactive”.

On to `CCN(CCCNC(=O)CSc1cc(=O)n(C)c2cc(Cl)ccc12)c1cccc(C)c1`, for which the Potency result is “inactive”.

Regarding `COc1ccccc1C1C(C(=O)N2CCCCC2)=C(C)Nc2nc3ccccc3n21` (stereo not given), the Potency entry is “inactive”.

With `Cc1ccc(CNC(=O)CN2CCN(Cc3ccc(Cl)cc3)C2=O)cc1`, the Potency entry is “inactive”.

As for `Cc1nn2c(=O)cc(COC(=O)c3cccc(NC(=O)COc4ccccc4Cl)c3)nc2s1`, the Potency is 12.6 µM (active).

Take `Cc1ccc(Nc2ccc3cc(S(=O)(=O)N4CCCCC4)ccc3n2)cc1F`: the Potency result is “inactive”.

Turning to `O=C(Cn1nnc(-c2ccccc2)n1)NCc1ccccc1`, the Potency result is “inactive”.

Turning to `CCC(=O)N1CCc2cc(S(=O)(=O)NCCC(=O)Nc3cccc(C)c3C)ccc21`, the Potency result was “inactive”.

Consider `CCCCc1nn2c(=O)cc(COC(=O)c3ccc(NC(=O)c4ccccc4C)cc3)nc2s1`, for which the Potency result is “inactive”.

As for `Cc1cccc(-c2nc(SCC(=O)Nc3cc(C)on3)c3c(=O)n(C)c(=O)n(C)c3n2)c1`, the Potency result is “inactive”.

In the case of `Cc1ccccc1-c1nc(CS(=O)(=O)CC(=O)Nc2cc(Cl)cc(Cl)c2)c(C)o1`, the Potency was 20 µM (active).

For `Cc1ccnc(NC(=O)c2ccc(NC(=O)c3ccco3)cc2)c1`, the Potency result was “inactive”.

For `CCN(C(=O)Cn1c(=O)nc(-c2ccccc2)c2cc(Cl)ccc21)c1cccc(C)c1`, the Potency was 15.8 µM (active).

On to `CC(C)(C)c1ccc(C(=O)N2CCC(c3nc(-c4ccc(S(=O)(=O)N5CCCC5)cc4)no3)CC2)cc1`, for which the Potency result is “inactive”.

As to `COc1ccc(Cl)cc1NC(=O)CCC(=O)c1ccc(C)cc1`, the Potency result was “inactive”.

As for `Cc1cccc(Cn2c(SCc3ccc(C(=O)N4CCC(C)CC4)cc3)nc3ccncc32)c1`, the Potency entry is “inactive”.

On to `CCN(CC)c1cc(NC2CCCCC2)c2c3c(onc13)-c1ccccc1C2=O`, for which the Potency entry is “inactive”.

Take `Cc1ccc(CCNC(=O)c2ccc3c(c2)N(Cc2cc(C)ccc2C)C(=O)c2ccccc2S3=O)cc1` (stereo not given): the Potency entry is “inactive”.

As to `c1csc(-c2nc(-c3ccncc3)no2)c1`, the Potency result was “inactive”.

As for `CSc1nn(Cc2cccc(C)c2)c(N)c1S(=O)(=O)c1ccccc1`, the Potency entry is “inactive”.

Consider `c1ccc(CNc2ncnc3[nH]ncc23)cc1`, for which the Potency entry was “inactive”.

With `CCC(=O)Nc1cccc(C(=O)OCc2cc(=O)n3nc(CC)sc3n2)c1`, the Potency entry was “inactive”.

Turning to `CCc1ccc(CNC(=O)c2cc3cc4ccc(OC)cc4nc3o2)cc1`, the Potency result is “inactive”.

On to `Cc1ccsc1C(=O)OCC(=O)c1cc2ccccc2o1`, for which the Potency entry is “inactive”.

For the compound `CC1=C(C(=O)N2CCN(c3cccc(C(F)(F)F)c3)CC2)C2(CCCCC2)OC1=O`, the Potency entry is “inactive”.

For the compound `COc1ccc2oc(-c3ccc(C)c(NC(=O)c4sc5ccccc5c4Cl)c3)nc2c1`, the Potency entry is “inactive”.

Regarding `Cc1cccc(-n2ccnc2SCC(=O)Nc2cc(C(F)(F)F)ccc2Cl)c1`, the Potency result is “inactive”.

As for `Cc1ccc(C)c2sc(NC(=O)c3ccc(S(=O)(=O)N4CCCC4)cc3)nc12`, the Potency result is “inactive”.

Turning to `O=C(Nc1c2c(nc3ccccc13)CCCC2)c1ccccc1Br`, the Potency entry was “inactive”.

On to `CN1CCCC1CCO[C@@](C)(c1ccccc1)c1ccc(Cl)cc1` (stereo not given in full), for which the Potency result is “inactive”.

`CCN(C(=O)Cn1cnc2sc(C)c(S(=O)(=O)N3CCN(c4ncccn4)CC3)c2c1=O)c1ccccc1F`: the Potency entry was “inactive”.

For `CCCCOc1ccc(CN2C(=O)C(=O)c3cc(Br)cc(C)c32)cc1OC`, the Potency is 7.94 µM (active).

Take `O=C(Nc1nc2c(s1)CCCC2)c1ccccc1F`: the Potency is 10 µM (active).

On to `CCn1cc2nc(SCc3ccccc3Cl)n(CCc3ccccc3)c(=O)c2n1`, for which the Potency entry is “inactive”.

In the case of `CN(C)S(=O)(=O)c1ccc(C(=O)N(Cc2cccnc2)c2nc3c(F)cc(F)cc3s2)cc1`, the Potency result is “inactive”.

Regarding `O=C(CN1CCCCC1)N1c2ccccc2Sc2ccc(C(F)(F)F)cc21`, the Potency entry is “inactive”.

Turning to `c1ccc(Nc2nc(-c3ccncc3)cs2)nc1`, the Potency result was “inactive”.

Regarding `COc1ccc(CCNC(=O)c2cc(-c3ccc4c(c3)OCO4)on2)cc1OC`, the Potency entry was “inactive”.

On to `Cc1csc(-c2nc3ccccc3n2C)n1`, for which the Potency was 25.1 µM (active).

For the compound `CCOc1ccc(-c2nnc(-c3ccco3)o2)cc1`, the Potency is 12.6 µM (active).

Take `CC1CCN(S(=O)(=O)c2ccc3c(c2)N(CC(=O)NCCc2ccccc2)C(=O)CO3)CC1`: the Potency entry is “inactive”.

Regarding `COc1cccc(C(=O)N(Cc2cccc(Cl)c2)Cc2ccco2)c1`, the Potency result is “inactive”.

For `CCSc1ncc(Cl)c(C(=O)Nc2cc(C)ccc2C)n1`, the Potency entry is “inactive”.

Regarding `Cc1c(NC(=O)C(C)(C)C)cccc1-c1nc2ccccc2s1`, the Potency was 15.8 µM (active).

Turning to `COc1ccc(C(=O)Nc2nonc2-c2ccc(OC)c(OC)c2)cc1Cl`, the Potency result was “inactive”.

For `CC(C)CC(=O)NCC(c1ccc2c(c1)OCO2)N1CCN(c2ccc(F)cc2)CC1` (stereo not given), the Potency entry was “inactive”.

With `COc1cc(CNCCSc2nnnn2C)ccc1OCc1ccc(Cl)cc1Cl`, the Potency was 25.1 µM (active).

On to `Cc1ccc(C)c(S(=O)(=O)c2nnn3c2nc(N2CCOCC2)c2sccc23)c1`, for which the Potency result is “inactive”.

As to `CCS(=O)(=O)c1ncc(N(Cc2ccc(F)cc2)Cc2ccco2)c(C(=O)Nc2cc(C)ccc2C)n1`, the Potency entry is “inactive”.

`O=C(CN1CCCCCC1)N1c2ccccc2Sc2ccc(C(F)(F)F)cc21`: the Potency result is “inactive”.
